The test system of assay [1] is XIP peptide (Xip251-270) binding. Nature of the assay: small-molecule binders of XIP peptide, primary screen, biochemical, small-molecule microarray, fluorescence 635/667 nm, 0.1 µg/mL protein (AID 1182). The conditions noted are these: fluorescent protein binding, 635 nm, higher = more signal, called active from +8 up or from −8 down.
Assay [2] has as its system XIP peptide (Xip251-270). The assay is described as follows: small-molecule binders of XIP peptide, primary screen, biochemical, small-molecule microarray, fluorescence 635/667 nm, 0.5 µg/mL protein (AID 1183). The conditions noted are these: small-molecule microarray binding, fluorescence 635 nm; higher = more signal.
The nature of assay [3]: Plasmodium falciparum growth inhibition, primary screen, strain 3D7, DAPI fluorescence, 100 nL (AID 1184).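 Note: parasites grown inside human red blood cells in medium with human serum.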 The conditions noted are these: P. falciparum 3D7 growth, 3 d, higher = more signal.
Assay [4] has as its target Homeobox protein Hox-A13 (Mus musculus) (UniProt Q62424). Nature of the assay: inhibitors of HoxA13-DNA binding, primary screen, biochemical, fluorescence polarization, labeled oligonucleotide (AID 1185). The following applies: 15 min, higher = more signal, called active from +8 up or from −8 down.
A short description of assay [5]: inhibitors of hydroxyurea-induced Chk1 phosphorylation, primary screen, imaging, HeLa, phospho-Chk1 antibody, percent positive cells (AID 1186). The conditions noted are these: hydroxyurea-induced phospho-Chk1 immunofluorescence imaging, higher = more signal.
A short description of assay [6]: inhibitors of hydroxyurea-induced Chk1 phosphorylation, primary screen, imaging, HeLa, phospho-Chk1 nuclear intensity (AID 1187). The conditions noted are these: hydroxyurea-induced phospho-Chk1 immunofluorescence imaging, higher = more signal.

SMILES strings stand for the structures. Activity calls are given as the source filed them. Unless noted, the rule behind the calls is not given here.

Chain of Homeobox protein Hox-A13 (Mus musculus) (Q62424 whole entry, looked up): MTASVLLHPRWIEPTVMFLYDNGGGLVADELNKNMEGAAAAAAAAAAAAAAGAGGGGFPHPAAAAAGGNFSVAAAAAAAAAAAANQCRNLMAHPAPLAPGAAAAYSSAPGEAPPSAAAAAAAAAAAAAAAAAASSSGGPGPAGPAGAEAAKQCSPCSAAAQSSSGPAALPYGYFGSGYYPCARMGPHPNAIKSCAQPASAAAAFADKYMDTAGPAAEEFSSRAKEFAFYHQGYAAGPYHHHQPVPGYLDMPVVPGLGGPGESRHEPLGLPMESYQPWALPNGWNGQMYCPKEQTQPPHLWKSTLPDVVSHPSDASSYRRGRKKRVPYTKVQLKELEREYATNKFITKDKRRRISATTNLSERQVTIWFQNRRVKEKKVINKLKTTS

With `CCCCN1CC=CC23O[C@@H]4C=CCOC(=O)[C@@H]4[C@H]2C(=O)N(CCCCCCO)[C@@H]3C1=O` (stereo partly drawn), the results for the composite z-score in assay [1] and in assay [2] were 1.31 (inactive) and -1.46, respectively. The z-score was -0.198 in assay [3], -4.53 (inactive) in assay [4], -0.0344 (inactive) in assay [5] and -0.364 (inactive) in assay [6].

Consider `CO[C@H]1O[C@H](CO)[C@@H](OC(=O)Nc2ccccc2)[C@@H]2OC(=O)[C@@H](Cc3ccc4ccccc4c3)C/C=C/C[C@H](Cc3ccc4ccccc4c3)C(=O)O[C@@H]12`, for which the composite z-score in assay [1] was 1.97 (inactive); in assay [2], 0.748. Further, the z-score is -0.492 in assay [3], -3.03 (inactive) in assay [4], -0.956 (inactive) in assay [5] and -0.96 (inactive) in assay [6].

With `CCCC1(C(=O)OC)C=C2C(=C(c3ccccc3)C(=O)C2C)CN1` (stereo not drawn), the composite z-score in assay [1] was 0.774 (inactive); in assay [2], 0.871. In addition, the z-score is -0.105 in assay [3], -8.64 (active) in assay [4], -0.323 (inactive) in assay [5] and -0.277 (inactive) in assay [6].

As to `C=CCN1C(=O)[C@]2(O[C@H](CCO)[C@@H]([Si](C)(C)c3ccc(OC)cc3)[C@@H]2C)c2cc(N(C=O)c3ccccc3)ccc21`, the composite z-score was 1.94 (inactive) in assay [1] and 0.749 in assay [2]. Further, the z-score in assay [3] is -2.52; in assay [4], -3.67 (inactive); in assay [5], -1.11 (inactive); in assay [6], -0.984 (inactive).

As to `COC(=O)c1c2oc(c1C(=O)OC)C(=O)NC1(CCCCC1)c1cn(nn1)C[C@H](Cc1ccccc1)NC(=O)N[C@H](CO)CC2`, the composite z-score in assay [1] is 0.064 (inactive); in assay [2] it was -0.271. Further, the z-score in assay [3] is 0.196; in assay [4] it was -4.41 (inactive); in assay [5], -0.0736 (inactive); in assay [6], -0.183 (inactive).

Take `Cc1ccc(/C=C/C=O)cc1`: the composite z-score in assay [1] was 0.551 (inactive); in assay [2], 0.284. The z-score in assay [3] was 1.39; in assay [4] it was -1.15 (inactive); in assay [5], 0.503 (inactive); in assay [6], 0.713 (inactive).

As for `COC(=O)[C@H](Cc1ccccc1)N[C@H](/C=C/C1CC1)[C@@H](O)Cc1ccccc1`, the composite z-score is -0.126 (inactive) in assay [1] and 0.34 in assay [2]. In addition, the z-score in assay [3] was -0.873; in assay [4] it was -5.24 (inactive); in assay [5] it was -0.748 (inactive); in assay [6] it was -0.39 (inactive).

In the case of `CC(C)N1CC=CC23O[C@@H]4C=CCOC(=O)[C@@H]4[C@H]2C(=O)N(CCCCCO)[C@@H]3C1=O` (stereo partly drawn), the figures for the composite z-score in assay [1] and in assay [2] were 0.334 (inactive) and 0.729, respectively. For the same compound, the z-score in assay [3] is -0.758; in assay [4] it was -3.4 (inactive); in assay [5], 0.0031 (inactive); in assay [6], -0.0755 (inactive).

Take `[N-]=[N+]=NCc1ccccc1[C@@H]1OC(c2ccc(OCCCO)cc2)=N[C@]1(CCS(=O)(=O)c1ccccc1)C(=O)N1CCCCC1`: the composite z-score is 0.603 (inactive) in assay [1] and 0.772 in assay [2]. In addition, the z-score was -2.23 in assay [3], -1.6 (inactive) in assay [4], 0.202 (inactive) in assay [5] and 0.161 (inactive) in assay [6].

With `COC(=O)[C@@]1(Cc2ccc(OC)cc2)[C@H]2c3cc(C(=O)N(C)C)n(Cc4ccc(C(F)(F)F)nc4)c3C[C@H]2CN1C(=O)c1ccccc1`, the composite z-score in assay [1] was 0.233 (inactive); in assay [2], 0.497. Further, the z-score was 0.526 in assay [3], -3.56 (inactive) in assay [4], 0.832 (inactive) in assay [5] and 0.858 (inactive) in assay [6].

Consider `C[N+](C)(C)CCCCCCNC(=O)[C@H]1C[C@H]2C(=O)N[C@@H](Cc3ccccc3)C(=O)N2[C@H]1c1cccc(OCCO)c1`, for which the composite z-score in assay [1] was 0.875 (inactive); in assay [2], 0.817. The z-score in assay [3] was -0.463; in assay [4], -5.91 (inactive); in assay [5] it was 0.685 (inactive); in assay [6], 0.484 (inactive).

For `[N-]=[N+]=Nc1ccccc1C[C@]1(C(=O)NCc2ccccc2)N=C(c2ccc(OCCCO)cc2)O[C@H]1c1ccccc1N=[N+]=[N-]`, the composite z-score in assay [1] is -0.12 (inactive); in assay [2], 0.681. For the same compound, the z-score is -2.32 in assay [3], 0.69 (inactive) in assay [4], -0.231 (inactive) in assay [5] and -0.741 (inactive) in assay [6].

As for `CC(C)NC(=O)[C@@H]1c2ccccc2C(=O)N(C(C)C)[C@H]1c1ccc(CO)cc1`, the composite z-score was 0.736 (inactive) in assay [1] and 0.226 in assay [2]. The z-score in assay [3] was -0.25; in assay [4], -2.52 (inactive); in assay [5], -0.0669 (inactive); in assay [6], 0.385 (inactive).

With `C=CC[C@@]1(C(=O)N2CCCCC2)N=C(c2ccc(OCCCO)cc2)O[C@@H]1c1ccccc1N=[N+]=[N-]`, the composite z-score is 0.195 (inactive) in assay [1] and 0.602 in assay [2]. Further, the z-score is -1.94 in assay [3], -2.64 (inactive) in assay [4], -0.679 (inactive) in assay [5] and -0.667 (inactive) in assay [6].

For `C=CCN1Cc2ccccc2[C@@H]2OC(c3ccc(OCCCO)cc3)=N[C@]2(CCS(=O)(=O)c2ccccc2)C1=O`, the figures for the composite z-score in assay [1] and in assay [2] were 0.3 (inactive) and 0.799, respectively. Also, the z-score in assay [3] is -2.3; in assay [4], -2.43 (inactive); in assay [5], -0.386 (inactive); in assay [6], -0.386 (inactive).

In the case of `O=C1O[C@@H](c2ccccc2)[C@@H](c2ccccc2)N2[C@@H](c3ccc(OCCO)cc3)[C@]3(C(=O)Nc4ccc(C#CC5=CCCCC5)cc43)[C@@H](C(=O)N3CCCCCCC3)[C@H]12`, the figures for the composite z-score in assay [1] and in assay [2] were 1.43 (inactive) and 0.679, respectively. The z-score in assay [3] was -2.22; in assay [4], -15.4 (active); in assay [5], 0.201 (inactive); in assay [6], 0.474 (inactive).

As for `CCC(CC)C(O)C1C=CC2C(=O)N(c3ccccc3)C(=O)C2N1Nc1ccccc1` (stereo not drawn), the composite z-score is 0.285 (inactive) in assay [1] and 0.816 in assay [2]. The z-score is 0.0789 in assay [3], -3.76 (inactive) in assay [4], 0.263 (inactive) in assay [5] and 0.0193 (inactive) in assay [6].

For `COc1cc(CO)cc(I)c1O[C@H]1C=C(C(=O)NCCO)C[C@@H](N(C(=O)c2cc3ccccc3oc2=O)C2CCCCCC2)[C@@H]1O`, the figures for the composite z-score in assay [1] and in assay [2] were -0.207 (inactive) and 0.466, respectively. For the same compound, the z-score was -1.8 in assay [3], -7.6 (inactive) in assay [4], 0.21 (inactive) in assay [5] and 0.722 (inactive) in assay [6].

(Values after PubChem BioAssay.)
